{"source": "PubChem BioAssay AID2762", "about": "(National Center for Advancing Translational Sciences (NCATS), 2010)", "note": "Records with an inconclusive call do not appear. The source made the active and inactive calls. Calls follow the shape of the dose curve; as a rule, active = well fitted inhibition curve with a large enough effect; inconclusive = small, poorly fitted or top-dose-only effect, or effect the other way; inactive = no such curve, though single readings can be large or run the other way.", "data": [{"target": "Nuclear receptor ROR-gamma (Mus musculus) (UniProt P51450)", "sequence (P51450 whole entry, looked up, the tested form may be a part)": "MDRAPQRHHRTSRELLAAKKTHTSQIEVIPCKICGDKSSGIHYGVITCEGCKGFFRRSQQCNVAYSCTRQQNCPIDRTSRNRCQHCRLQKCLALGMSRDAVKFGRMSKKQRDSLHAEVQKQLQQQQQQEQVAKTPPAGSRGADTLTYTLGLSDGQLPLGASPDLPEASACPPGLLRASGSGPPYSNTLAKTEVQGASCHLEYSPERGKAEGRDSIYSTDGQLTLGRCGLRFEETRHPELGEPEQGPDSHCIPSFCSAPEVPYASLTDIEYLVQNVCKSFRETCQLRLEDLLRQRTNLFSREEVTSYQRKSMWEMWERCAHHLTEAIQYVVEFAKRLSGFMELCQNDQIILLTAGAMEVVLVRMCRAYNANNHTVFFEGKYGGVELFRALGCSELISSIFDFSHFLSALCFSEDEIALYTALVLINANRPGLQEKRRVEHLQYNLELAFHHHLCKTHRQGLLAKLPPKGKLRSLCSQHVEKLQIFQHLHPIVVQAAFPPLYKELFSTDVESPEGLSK", "assay": "Concentration response confirmation assay for inhibitors of ROR gamma transcriptional activity", "settings": "Drosophila S2 Gal4-RORgamma UAS-luciferase, 20 h; series mostly up to 46.1 µM", "excerpt": "NIH Molecular Libraries Probe Production Network [MLPCN] NIH Chemical Genomics Center [NCGC] MLPCN Grant: R03 DA026211-01 Assay Provider: Dan Littman, New York University Assay Overview: The retinoic acid-related orphan receptor (ROR) gamma is a transcription factor that has a central role in the differentiation of Th17 cells, a subset of T helper cells that secrete the inflammatory cytokines IL-17, IL-17F, and IL-22. Th17 cells have been implicated in graft versus host disease, autoimmune disease and asthma. ROR gamma is induced in naive T helper cells in the presence of TGF-beta combined with IL-6, IL-21, or IL-23, and thereafter directs the expression of the Th17 lineage cytokines. To study the mechanism of action of ROR gamma, an insect cell-based assay was screened. This Drosophila Schneider cell line was stably transfected with two vectors: a gene expressing a fusion of the Gal4 DNA binding domain and ROR gamma transactivation domain under the control of the metallothionine promoter and a Photinus luciferase reporter regulated by the Gal4 binding site enhancer, UAS. […] Small molecule inhibitors of ROR gamma activity are detected by a decrease in luciferase reporter activity.\nAssay Protocol Summary: For screening, 600 cells in 4 uL/well were dispensed into white solid 1536-well plates (Grenier) using a solenoid-based dispenser. Following transfer of 23 nL compound or DMSO vehicle by a pin tool, the plates were incubated 1 hr at ambient temperature, and 1 uL/well copper sulfate (700 uM final concentration) was added. The plates were centrifuged 15 s at 1000 RPM and incubated 20 hr at ambient temperature. After addition of 1.5 uL Photinus luciferase detection reagent, the plates were incubated 10 min at ambient temperature and then read by an ViewLux (Perkin Elmer) to detect luminescence. Keywords: NIH Roadmap, MLPCN, MLI, MLSMR, qHTS, NCGC, qHTS, nuclear hormone receptor, retinoic acid-related orphan receptor, ROR gamma", "values": [{"molecule": "Cc1nc2ccccc2c(=O)n1-c1cc([N+](=O)[O-])cc([N+](=O)[O-])c1", "Potency": "inactive"}, {"molecule": "Cn1ncnc2c(=O)n(C)c(=O)nc1-2", "Potency": "0.996 µM (active)"}, {"molecule": "O=C(Nc1ncc(Cc2ccccc2)s1)C1=NCCN1", "Potency": "9.96 µM (active)"}]}]}
